The record followed here is PubChem BioAssay (NCATS).

For assay [1], the target named is Chromobox protein homolog 1 (Homo sapiens) (UniProt P83916). In words: qHTS Validation Assay for Inhibitors of HP1-beta Chromodomain Interactions with Methylated Histone Tails (AID 488953).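 Also: loss of AlphaScreen luminescence from HP1-beta binding biotinylated H3K9me3 peptide; series mostly up to about 110 µM; % is scaled to controls: 0 for no effect and ±100 for the full control effect; nearly all actives have a fitted effect of over 50% in size.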 From the text:
As our understanding of epigenetics expands, it is becoming clear that players in this field are potential targets for drug development. This area of epigenetic therapy has established applications for the treatment of cancer and neurological diseases. We have been involved in this field for a number of years and have performed high-throughput screens to identify the first small molecule inhibitors of protein methyltransferases. These methyltransferases target multiple substrates, and thus regulate many arms of an epigenetic pathway. The methylation of different substrates often generates docking sites for effector proteins that harbor binding domains (chromo, tudor, PHD, MBT and ANK repeats).
It has been proposed that the binding sites generated for different proteins by these post-translational modifcations mediate downstream effects on chromatin. Consistent with this theory, di- and tri-methylation of histone H3K9 facilitates the binding of heterochromatin protein HP1. The HP1 protein harbors a chromodomain that is responsible for the methyl-dependent interaction between HP1 and lysine 9 of histone H3. […]
Low-affinity protein-protein interactions (Kd in the single- to double-digit micromolar range) such as those discussed here have been very difficult to assay by traditional techniques such as fluorescence polarization or fluorescence resonance energy transfer. […]

Assay [2] has as its target Methanococcus maripaludis chaperonin (MmCpn) (UniProt Q6LX38). In words: High-Throughput Screening for Modulators of Cytosolic Chaperonin Activity: MmCpn Primary Screen (AID 488978).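 Also: 50 nM MmCpn enzyme hydrolysing 30 µM ATP at 37 °C; 0% is about no effect.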 The method in brief: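 Measures ATPase turnover of the M. maripaludis chaperonin (50 nM final) against 30 uM ATP over 10 min at 37C, with compound added 5 min beforehand at room temperature. ADP is quantified by HTRF immunodetection.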

The target in assay [3] is D(1A) dopamine receptor (Homo sapiens) (UniProt P21728). The assay is described as follows: HTS Assay for Allosteric Agonists of the Human D1 Dopamine Receptor: Primary Screen for Agonists (AID 488981). Also: 0% is about no effect. A digest of the protocol: (§1)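 Tetracycline-induced HEK293 T-REx cells force-coupled to calcium signalling were incubated overnight at 30 C and dye-loaded at room temperature. Calcium flux over 180 s after compound addition flagged agonists; a further 180 s read after EC20 dopamine flagged potentiators.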
Sequence of D(1A) dopamine receptor (Homo sapiens) (P21728 whole entry, looked up): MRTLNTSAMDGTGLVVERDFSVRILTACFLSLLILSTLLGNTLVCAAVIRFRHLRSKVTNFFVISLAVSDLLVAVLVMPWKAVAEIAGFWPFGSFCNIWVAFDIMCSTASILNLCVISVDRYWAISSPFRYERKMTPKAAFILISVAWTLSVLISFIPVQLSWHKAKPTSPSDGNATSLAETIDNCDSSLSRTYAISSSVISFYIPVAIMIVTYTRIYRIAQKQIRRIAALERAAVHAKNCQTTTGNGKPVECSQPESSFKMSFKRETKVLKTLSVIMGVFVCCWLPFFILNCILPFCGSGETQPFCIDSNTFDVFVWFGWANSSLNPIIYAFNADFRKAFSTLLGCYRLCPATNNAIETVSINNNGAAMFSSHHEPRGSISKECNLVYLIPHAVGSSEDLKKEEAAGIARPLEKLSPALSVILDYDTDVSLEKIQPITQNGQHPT

Assay [4] has the same target. The assay is described as follows: HTS Assay for Allosteric Agonists of the Human D1 Dopamine Receptor: Primary Screen for Potentiators (AID 488982). Also: 0% is about no effect. The method in brief:
as §1

Assay [5] shares this target. The assay is described as follows: HTS Assay for Allosteric Agonists of the Human D1 Dopamine Receptor: Primary Screen for Antagonists (AID 488983).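 Also: calcium flux response to an EC80 dopamine challenge measured with no-wash dye; % is scaled to controls: 0 for no effect and ±100 for the full control effect; nearly all actives have a fitted effect of over 65% in size.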 The method in brief:
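Tetracycline-induced HEK293 T-REx cells expressing force-coupled D1 were plated overnight at 30 C, dye-loaded for calcium, and read kinetically. Compounds were pinned in, then an EC80 dopamine challenge followed after 180 s to reveal antagonism.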

Assay [6] addresses ATP-dependent 6-phosphofructokinase (Trypanosoma brucei brucei) (UniProt O15648). In words: qHTS Assay to Find Inhibitors of T. brucei phosphofructokinase: hit validation (AID 492961).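 Also: luminescence reports ADP formed as PFK phosphorylates fructose-6-phosphate with ATP; series mostly up to about 51 µM; % is scaled to controls: 0 for no effect and ±100 for the full control effect.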 A digest of the protocol: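 Reaction: 0.1 M triethanolamine pH 8.0, 5 mM MgCl2, F6P 0.5 mM, ATP 0.1 mM, PFK 1.25 nM, 45 min RT. Read-out: ADP-Glo luminescence. Analysis: concentration-response fits, classed by r2 and efficacy.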

In assay [7] the target is ATPase family AAA domain-containing protein 5 (Homo sapiens) (UniProt Q96QE3). The assay is described as follows: Validation screen for small molecules that inhibit ELG1-dependent DNA repair in human embryonic kidney (HEK293T) cells expressing luciferase-tagged ELG1 (AID 493107).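 Also: cells co-treated with the DNA-damaging agent 5-fluorouridine alongside compound; series mostly up to about 46 µM; % is scaled to controls: 0 for no effect and ±100 for the full control effect; inhibitors lower the ELG1-luciferase luminescence signal; nearly all actives have a fitted effect of over 70% in size.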 A digest of the protocol: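 HEK293T cells expressing luciferase-tagged ELG1 were co-treated with 5-fluorouridine and compound or DMSO for 16 hr at 37 °C, 5% CO2. Luciferase activity was then read with ONE-Glo after 30 min at room temperature; suppressed signal indicates blocked ELG1 function.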

For assay [8], the target named is Transient receptor potential cation channel subfamily V member 1 (Homo sapiens) (UniProt Q8NER1). The assay is described as follows: HTS Assay for Compounds that Act as Enhancers of the Vanilloid Receptor 1 (AID 488979). Also: 0% is about no effect. The method in brief: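 TRPV1-expressing cells loaded with Fluo-8 calcium dye; compounds added and calcium influx read kinetically for 3 min (agonist phase), then capsaicin at EC20 added and read 2 min more for enhancement. Fluorescence ex 480/em 520 nm.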
Sequence of Transient receptor potential cation channel subfamily V member 1 (Homo sapiens) (Q8NER1 whole entry, looked up): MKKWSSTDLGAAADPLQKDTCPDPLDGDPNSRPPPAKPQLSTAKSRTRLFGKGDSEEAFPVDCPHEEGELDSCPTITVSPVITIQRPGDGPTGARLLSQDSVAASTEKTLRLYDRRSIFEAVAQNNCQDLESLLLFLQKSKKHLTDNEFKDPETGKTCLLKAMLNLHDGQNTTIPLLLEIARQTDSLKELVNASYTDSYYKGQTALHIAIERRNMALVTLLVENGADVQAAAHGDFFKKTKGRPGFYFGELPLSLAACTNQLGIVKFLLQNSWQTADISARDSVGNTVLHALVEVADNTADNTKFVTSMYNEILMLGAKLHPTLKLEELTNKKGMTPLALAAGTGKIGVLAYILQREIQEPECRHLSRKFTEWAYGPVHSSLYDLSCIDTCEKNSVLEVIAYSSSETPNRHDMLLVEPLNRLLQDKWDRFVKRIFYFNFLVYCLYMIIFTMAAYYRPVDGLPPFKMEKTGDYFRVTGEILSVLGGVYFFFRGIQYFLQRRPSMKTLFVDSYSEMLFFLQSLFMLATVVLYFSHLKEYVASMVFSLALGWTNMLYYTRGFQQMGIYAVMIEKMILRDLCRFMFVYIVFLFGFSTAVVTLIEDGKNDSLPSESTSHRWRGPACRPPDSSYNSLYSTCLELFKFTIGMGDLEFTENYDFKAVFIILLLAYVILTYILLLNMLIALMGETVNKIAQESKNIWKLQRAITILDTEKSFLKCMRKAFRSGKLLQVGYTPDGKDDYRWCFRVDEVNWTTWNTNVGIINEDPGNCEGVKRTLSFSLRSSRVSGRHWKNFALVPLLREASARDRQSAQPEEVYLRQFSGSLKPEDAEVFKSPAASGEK

Assay [9] has as its target Thyrotropin receptor (Homo sapiens) (UniProt P16473). The assay is described as follows: qHTS Assay for Antagonists of the Thyroid Stimulating Hormone Receptor (AID 488980). Also: series mostly up to about 58 µM; 0% is about no effect. The method in brief: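 Cells expressing human TSHR (HEK293) are dispensed in HBSS/HEPES containing 70 uM RO 20-1724, compound is added, then TSH at EC80 (4 nM final). Antibody in lysis buffer follows, 30 minutes at room temperature before HTRF detection.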

Assay [10] concerns the target Thyrotropin-releasing hormone receptor (Homo sapiens) (UniProt P34981). The assay is described as follows: qHTS for Small Molecule Agonists and Allosteric Enhancers of Human TRH Receptor: Validation Screen for Agonists (AID 493127;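 active = calcium activation more than 3 SD above the typical response in the agonist read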;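 also: intracellular calcium rise by fluo-8 fluorescence before TRH EC20 addition; 0% is about no effect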). Particulars: TRH receptor agonist cell assay; at 2 µM; hits give high values. From the text:
NIH Chemical Genomics Center [NCGC]
NIH Molecular Libraries Probe Centers Network [MLPCN]
Assay Submitter (PI): Marvin Gershengorn
This project aims to identify small drug-like molecules that activate (agonists) the thyrotropin releasing hormone (TRH) receptor (TRHR) or enhance its TRH-stimulated activity (allosteric enhancers). TRHR, a drug-accessible cell surface receptor expressed in specific brain regions, and its ligand TRH have been implicated in several central nervous system disorders, including depression and anxiety. […]
For the HTS assay freshly prepared cells are plated at a density of 2000/well in 3 ul of complete DMEM medium containing 10% serum in 1536-well plates and cultured over night at 37 C in a humidified incubator with 5% CO2. […] For the assay, assay plates were loaded into the FDSS kinetic plate reader. […] The plate is measured for kinetically at 1 cycle/sec for 180 seconds and is considered to be the agonist portion of the assay (eg, compounds which activate a positive calcium response during this portion are flagged as potential agonists). Following the 180 second read, 1 ul of either an EC20 (positive modulation assay) is delivered by an onboard pipette head. […]

Molecules are shown by their SMILES. Values without a mark were called inactive. Results filed as inconclusive are left out. Calls of active or inactive are those of the source. Unless noted, calls follow the shape of the dose curve; as a rule, active = well fitted curve in the direction sought with a large enough effect; inconclusive = small, poorly fitted or top-dose-only effect, or another doubt; inactive = no such curve, though single readings can be large; an effect the other way counts as inactive or inconclusive.

Sequence of ATP-dependent 6-phosphofructokinase (Trypanosoma brucei brucei) (O15648 whole entry, looked up): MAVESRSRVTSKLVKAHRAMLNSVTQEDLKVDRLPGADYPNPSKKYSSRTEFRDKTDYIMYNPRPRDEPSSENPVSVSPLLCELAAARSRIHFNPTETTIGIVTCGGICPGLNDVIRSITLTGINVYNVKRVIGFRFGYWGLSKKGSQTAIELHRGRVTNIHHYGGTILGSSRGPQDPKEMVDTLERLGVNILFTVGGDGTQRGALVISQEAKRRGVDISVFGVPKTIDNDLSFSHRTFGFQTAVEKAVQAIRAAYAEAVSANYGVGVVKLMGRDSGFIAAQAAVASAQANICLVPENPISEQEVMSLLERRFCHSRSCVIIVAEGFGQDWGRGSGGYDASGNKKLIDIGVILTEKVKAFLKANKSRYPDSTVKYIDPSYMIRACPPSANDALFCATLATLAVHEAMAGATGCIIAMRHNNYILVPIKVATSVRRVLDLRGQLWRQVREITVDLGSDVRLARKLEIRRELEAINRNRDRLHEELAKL
Sequence of Methanococcus maripaludis chaperonin (MmCpn) (Q6LX38 1-543): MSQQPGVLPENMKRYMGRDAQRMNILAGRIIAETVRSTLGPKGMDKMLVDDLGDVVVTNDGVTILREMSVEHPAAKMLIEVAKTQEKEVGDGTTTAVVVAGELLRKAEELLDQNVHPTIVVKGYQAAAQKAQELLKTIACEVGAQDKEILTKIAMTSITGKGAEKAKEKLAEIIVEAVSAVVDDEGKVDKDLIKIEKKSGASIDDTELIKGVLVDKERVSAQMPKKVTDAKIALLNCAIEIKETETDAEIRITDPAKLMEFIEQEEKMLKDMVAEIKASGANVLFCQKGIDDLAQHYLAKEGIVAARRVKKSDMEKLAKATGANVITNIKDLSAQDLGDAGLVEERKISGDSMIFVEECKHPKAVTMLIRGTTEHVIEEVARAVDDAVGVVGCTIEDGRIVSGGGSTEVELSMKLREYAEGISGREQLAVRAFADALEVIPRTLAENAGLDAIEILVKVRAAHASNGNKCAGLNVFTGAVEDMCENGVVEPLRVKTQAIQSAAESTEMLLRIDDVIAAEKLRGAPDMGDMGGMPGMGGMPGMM
Sequence of Chromobox protein homolog 1 (Homo sapiens) (P83916 whole entry, looked up): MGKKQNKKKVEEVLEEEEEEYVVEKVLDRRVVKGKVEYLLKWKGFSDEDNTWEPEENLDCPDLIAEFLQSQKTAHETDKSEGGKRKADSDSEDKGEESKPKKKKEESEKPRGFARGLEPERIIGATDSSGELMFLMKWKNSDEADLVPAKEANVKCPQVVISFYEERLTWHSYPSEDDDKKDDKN
Sequence of Thyrotropin receptor (Homo sapiens) (P16473 whole entry, looked up): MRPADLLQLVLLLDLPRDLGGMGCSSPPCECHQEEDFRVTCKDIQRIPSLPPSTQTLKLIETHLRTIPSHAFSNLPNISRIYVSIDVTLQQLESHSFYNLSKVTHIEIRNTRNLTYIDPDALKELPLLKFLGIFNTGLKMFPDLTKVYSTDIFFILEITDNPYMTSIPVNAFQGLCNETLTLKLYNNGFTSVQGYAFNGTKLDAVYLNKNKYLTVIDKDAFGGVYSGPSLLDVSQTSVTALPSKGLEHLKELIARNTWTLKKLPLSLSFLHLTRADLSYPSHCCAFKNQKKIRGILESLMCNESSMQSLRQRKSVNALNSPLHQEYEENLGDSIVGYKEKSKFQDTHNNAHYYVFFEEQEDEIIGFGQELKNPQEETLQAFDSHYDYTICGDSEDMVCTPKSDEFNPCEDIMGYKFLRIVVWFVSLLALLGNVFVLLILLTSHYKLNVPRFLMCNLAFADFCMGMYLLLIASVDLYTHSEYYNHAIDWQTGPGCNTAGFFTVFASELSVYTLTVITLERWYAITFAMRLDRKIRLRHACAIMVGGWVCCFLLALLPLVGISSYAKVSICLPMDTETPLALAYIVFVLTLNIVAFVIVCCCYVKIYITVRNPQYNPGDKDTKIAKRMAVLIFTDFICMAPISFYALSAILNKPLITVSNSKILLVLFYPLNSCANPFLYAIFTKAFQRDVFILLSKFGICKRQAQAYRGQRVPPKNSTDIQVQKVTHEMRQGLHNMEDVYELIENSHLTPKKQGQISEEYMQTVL
Sequence of Thyrotropin-releasing hormone receptor (Homo sapiens) (P34981 whole entry, looked up): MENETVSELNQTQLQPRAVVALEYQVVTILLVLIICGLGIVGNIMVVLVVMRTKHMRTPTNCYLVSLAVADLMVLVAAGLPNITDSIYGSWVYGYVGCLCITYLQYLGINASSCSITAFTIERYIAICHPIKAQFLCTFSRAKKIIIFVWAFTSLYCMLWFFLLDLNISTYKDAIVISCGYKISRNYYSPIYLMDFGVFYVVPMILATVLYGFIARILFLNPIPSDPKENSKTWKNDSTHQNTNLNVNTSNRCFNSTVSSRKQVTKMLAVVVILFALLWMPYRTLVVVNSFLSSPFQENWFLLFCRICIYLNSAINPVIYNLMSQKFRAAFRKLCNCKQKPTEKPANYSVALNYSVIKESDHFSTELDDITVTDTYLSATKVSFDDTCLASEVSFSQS

Regarding `C=CCc1cccc(C=NNC(=O)CN2CCN(Cc3ccccc3)CC2)c1O`, the result in [1], in assay [2], in assay [3], in assay [4] and in assay [5] was inactive.
Take `COc1cc2c(cc1OC)CC(=O)N(CCCN(C)C[C@H]1Cc3cc(OC)c(OC)cc31)CC2`: in assay [6], the result was inactive.
Take `Clc1ccc(COC(Cn2ccnc2)c2ccc(Cl)cc2Cl)c(Cl)c1` (stereo not drawn): in [6], the compound was called inactive.
The same measure, in the same setting: the entry for `CC(C)CN(C[C@@H](O)[C@H](Cc1ccccc1)NC(=O)O[C@H]1CO[C@H]2OCC[C@H]21)S(=O)(=O)c1ccc(N)cc1` is “inactive”.
For `NS(=O)(=O)c1cc(Cl)c(Cl)c(S(N)(=O)=O)c1`, in assay [6], the result was inactive.
Consider `C[C@H]1O[C@@H](n2cc(F)c(=O)[nH]c2=O)[C@H](O)[C@H]1O`, for which the outcome in [1], in [2], in assay [3], in assay [4], in [5] and in assay [7] was inactive.
With `CN1CCN2c3ncccc3Cc3ccccc3C2C1` (stereo not drawn), the compound was classed as inactive in assay [6].
Still for that read-out and setting: the entry for `CN1CC(=O)N2C(Cc3c([nH]c4ccccc34)[C@H]2c2ccc3c(c2)OCO3)C1=O` (stereo partly drawn) is “inactive”; for `N#Cc1c(N(CC(=O)O)CC(=O)O)sc(C(=O)O)c1CC(=O)O` it is “inactive”.
Consider `CCNC(=O)[C@H]1O[C@@H](n2cnc3c(N)nc(NCCc4ccc(CCC(=O)O)cc4)nc32)[C@H](O)[C@H]1O`, for which the result in assay [8] and in [9] was inactive. The activation in assay [10] was 0.188%.
Consider `NCC1CCC(C(=O)O)CC1` (stereo not drawn), for which the call in assay [6] was inactive.
Still for that read-out and setting: the entry for `COc1ccnc(CS(=O)c2nc3ccc(OC(F)F)cc3[nH]2)c1OC` (stereo not drawn) is “inactive”.
As for `COc1c(C)c2c(c(O)c1CC=C(C)CCC(=O)OCCN1CCOCC1)C(=O)OC2`, the call in [6] was inactive.
Same read-out and setting: the entry for `O=C(O)c1nc(=O)[nH]c(=O)[nH]1` is “inactive”; for `CS(=O)(=O)c1ccc(C2=C(c3ccccc3)C(=O)OC2)cc1` it is “inactive”.
`O=C1C(CCC(O)c2ccc(F)cc2)C(c2ccc(O)cc2)N1c1ccc(F)cc1` (stereo not drawn): the compound was called inactive in assay [6].
Same read-out and setting: the entry for `N#CC(c1ccc(Cl)cc1)c1c(Cl)cc(-n2ncc(=O)[nH]c2=O)cc1Cl` (stereo not drawn) is “inactive”.
